PubChem BioAssay AID1159580 (chemical genetic matrix, 2015)
The campaign covered roughly 5,500 compounds. About 2,000 (36%) were called active. Another 18% or so got no clear call; they are omitted. Cut-off read from the data, not from the text of the source: active = normalized growth mostly below about 0.91 (no sharp cut-off); inconclusive = no clear call, values can overlap the other calls; inactive = mostly above about 0.92. The list shows a part of the results.

Assay: chemical genetic growth profiling, strain panel (AID 1159580);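 note: tested at 20 µM; growth read once vehicle control cultures reached saturation at 30 °C; 1 = growth at the plate median or of vehicle wells; lower values mean less growth of the strain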
Conditions: S. cerevisiae deletion strains, growth OD

Measured: normalized growth

OC(CN1CCC(Cc2ccc(F)cc2)CC1)c1ccc(Cl)cc1 (centres undefined)
inactive: locus YAL040C, strain CLN3, hits give low values 0.991 | locus YCL061C, strain MRC1 (second series), hits give low values 0.997 | locus YDR150W, strain NUM1, hits give low values 0.999 | locus YDR363W, strain ESC2, hits give low values 1.05 | locus YER002W, strain NOP16, hits give low values 1.03 | locus YGR229C, strain SMI1, hits give low values 1.07 | locus YJR075W, strain HOC1, hits give low values 1.01 | locus YMR263W, strain SAP30, hits give low values 0.992 | locus YNL128W, strain TEP1, hits give low values 1.01 | locus YNL175C, strain NOP13, hits give low values 1 | locus YNL197C, strain WHI3, hits give low values 1.01 | locus YNL224C, strain SQS1, hits give low values 1 | locus YOR083W, strain WHI5 (second series), hits give low values 1.05 | locus YPL055C, strain LGE1, hits give low values 1.01
